From PubChem BioAssay (Tox21)
Results filed as inconclusive are left out. A number with no mark means an inactive call. The call rests on the fitted dose curve; in most records, active means well fitted cell-killing curve with a large enough effect in the repeat runs; inconclusive means weak or mixed curves; inactive means no such curve, though single readings can be large or run the other way.

assay: qHTS assay to identify small molecule agonists of the peroxisome proliferator-activated receptor delta (PPARd) signaling pathway - cell viability counter screen (AID 743211); conditions: PPARd-bla HEK293H viability, CellTiter-Glo luminescence, 17 h; series mostly up to 62.6 µM; activity change, negative = cytotoxicity: at the top concentration; further: nearly all actives have a fitted effect of over 55% in size
Source text: U.S. Tox21 Program National Center for Advancing Translational Sciences [NCATS] NIH Chemical Genomics Center [NCGC] U.S. Environmental Protection Agency [EPA] National Institutes of Environmental Health Sciences [NIEHS] National Toxicology Program [NTP] U.S. Food and Drug Administration [FDA] Tox21 Assay Overview: The peroxisome proliferator-activated receptors (PPARs) are lipid-activated transcription factors of the nuclear receptor superfamily with three distinct subtypes namely PPAR alpha, PPAR delta (PPARd) and PPAR gamma. All these subtypes heterodimerizes with Retinoid X receptor (RXR) and have different physiological functions. […] To identify the compounds that activate PPAR-delta signaling, GeneBLAzer PPAR delta UAS-bla HEK293H cell line (Invitrogen, Carlsbad, CA, USA) containing a beta-lactamase reporter gene under the control of an Upstream Activator Sequence (UAS) was used to screen the Tox21 compound library. The cytotoxicity of the Tox21 compound library against the PPARd-bla cell line was tested in parallel by measuring the cell viability using CellTiter-Glo assay (Promega, Madison, WI) in the same wells.
Tox21 Assay Protocol Summary: PPARd-bla cells were dispensed at 3000 cells/6uL/well in 1536-well black wall/clear bottom plates using a Multidrop Combi (Thermo Fisher Scientific, Waltham, MA) dispenser. After the assay plates were incubated at 37 C and 5% CO2 for 5 h, 23 nL of compounds dissolved in DMSO, positive controls or DMSO only was transferred to the assay plate by a Pintool station (Kalypsys, San Diego, CA). The assay plates were incubated at 37C for 17 h. After 1 uL of LiveBLAzerTM B/G FRET substrate was added using a Bioraptr Flying Reagent Dispenser (FRD) workstation (Beckman Coulter, Indianapolis, IN, USA), the plates were incubated at room temperature for 2 h, and fluorescence intensity was measured by an Envision plate reader (PerkinElmer, Shelton, CT). For cell viability readout that measures cytotoxicity, 3 ul/well of CellTiter-Glo reagent was added into the assay plates using a Bioraptr FRD. After 30 min incubation at room temperature, the luminescence intensity in the plates was measured using a ViewLux plate reader (PerkinElmer).
On the % scale 0 is the no-effect control and ±100 the full control effect.

Compound | activity change, negative = cytotoxicity
C1CCC(C2CCCCC2)CC1 | -15.5%
Cc1cnc[nH]1 | 4.22%
Nc1ccccc1Cl | 0.739%
Cc1nnc2n1-c1sc(CCC(=O)N3CCOCC3)cc1C(c1ccccc1Cl)=NC2 | 17.8%
O=C1c2ccccc2C(=O)c2ccccc21 | -1.21% [at 29.1 µM]
CC(C1CC1)C(O)(Cn1cncn1)c1ccc(Cl)cc1 (stereo not given) | 0.833%
CC(=O)[C@H]1CC[C@H]2[C@@H]3CC[C@H]4C[C@H](O)CC[C@]4(C)[C@H]3C(=O)C[C@]12C | -11.4%
CC1(C)CON(Cc2ccccc2Cl)C1=O | 5%
ClCC(Cl)Cl | -0.251% [at 81.1 µM]
OCCSCSCCO | 5.53%
NC(=O)O | 6.98%
NC(=O)c1cc([N+](=O)[O-])cc([N+](=O)[O-])c1 | -2.84%
CNCC(=O)c1ccc(O)c(O)c1 | 2.97%
N#CC(Cl)(Cl)Cl | 0.54%
Nc1cnn(-c2ccccc2)c(=O)c1Cl | 1.64%
CN/C(=N\[N+](=O)[O-])NCC1CCOC1 (stereo not given) | 1.83%
CCOP(=S)(OCC)Oc1nc(Cl)n(C(C)C)n1 | 1.48%
COC(=O)c1c(C(F)F)nc(C(F)(F)F)c(C2=NCCS2)c1CC(C)C | 11.3%
O=P(O)(Oc1ccccc1)Oc1ccccc1 | 7.56%
CC(CCc1ccccc1)NC(C)C(O)c1ccc(O)cc1 (stereo not given) | 0.272%

Compound | activity change, negative = cytotoxicity
CCOP(=S)(OCC)SCSc1ccc(Cl)cc1 | 3.01%
CCN(CC)C(=O)[C@@H]1C=C2c3cccc4[nH]cc(c34)C[C@H]2N(C)C1 | -9.01% [at 232 µM]
CCCSC(=O)N(CCC)CCC | 0.174%
COC(=O)C1=CCCN(C)C1 | 1.6%
O=[N+]([O-])c1ccc2c3c(cccc13)CC2 | 0.852%
CCOC(=O)C(c1c(O)c2ccccc2oc1=O)c1c(O)c2ccccc2oc1=O | 7.4%
C#CCN1C(=O)COc2cc(F)c(N3C(=O)C4=C(CCCC4)C3=O)cc21 | -2.79%
CCCCc1ccc(O)cc1 | -9.05%
CCCCOP(=O)(O)OCCCC | 1.76%
CC(C)COP(=O)(OCC(C)C)OCC(C)C | 0.66%
COC(=O)COc1ccc(Cl)cc1Cl | 3.85%
Nc1cc(Cl)ccc1O | 2%
CCNc1nc(NC(C)C)nc(OC)n1 | 2.61%
O=C(O)c1cccc(Cl)c1 | -0.917%
CN(N=O)C(N)=O | 4.87%
O=[N+]([O-])c1cccc2c([N+](=O)[O-])cccc12 | 4.83% [at 81.1 µM]
O=C(NCO)NCO | 2.91% [at 81.1 µM]
Oc1c(Cl)cccc1Cl | 0.727%
COCC(=O)N(c1c(C)cccc1C)N1CCOC1=O | 3.66%
C[C@]1(O)CC[C@H]2[C@@H]3CCC4=CC(=O)CC[C@]4(C)[C@@]3(F)[C@@H](O)C[C@@]21C | 6.99% [at 81.1 µM]
